Only some compounds are listed: those with a hit (about 1.8% of all), similar ones and a draw of the others.
TLR4 MyD88 comp = blocks binding of human TLR4 to MyD88; O00206+Q99836; HeLa CL3-4 TLR4/MyD88 BLA complementation, FRET ratio; inhibition, % at 8.4 µM; 200,000 compounds, 0.18% hits; in the data active = inhibition above about 25%
NOD2 RIPK2 PPI = NOD2-RIPK2 protein interaction inhibition. O43353. CHO BLA complementation NOD2-RIPK2, CCF4 ratio. inhibition, % at 4.98 µM. 360,000 compounds, 0.38% hits; in the data active = inhibition above about 21%
TLR9-MyD88 inh = inhibitors of human TLR9-MyD88 binding; CHO BLA complementation TLR9-MyD88, CCF4 FRET ratio; 340,000 compounds, 0.21% hits; inhibition, % at 4.98 µM; Q9NR96+Q99836;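 active = inhibition above the mean over all tested compounds plus 3 SD, cut at about 21% in these data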
Target sequence (Q99836 whole entry, looked up): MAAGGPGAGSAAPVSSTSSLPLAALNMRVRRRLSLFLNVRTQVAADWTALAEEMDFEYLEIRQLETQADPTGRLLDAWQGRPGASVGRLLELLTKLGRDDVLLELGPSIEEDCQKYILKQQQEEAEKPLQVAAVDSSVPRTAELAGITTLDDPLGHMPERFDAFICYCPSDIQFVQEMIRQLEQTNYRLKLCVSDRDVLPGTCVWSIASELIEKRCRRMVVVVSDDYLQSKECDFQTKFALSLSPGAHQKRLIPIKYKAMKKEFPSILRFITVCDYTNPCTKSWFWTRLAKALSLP
Target sequence (Q9NR96 whole entry, looked up): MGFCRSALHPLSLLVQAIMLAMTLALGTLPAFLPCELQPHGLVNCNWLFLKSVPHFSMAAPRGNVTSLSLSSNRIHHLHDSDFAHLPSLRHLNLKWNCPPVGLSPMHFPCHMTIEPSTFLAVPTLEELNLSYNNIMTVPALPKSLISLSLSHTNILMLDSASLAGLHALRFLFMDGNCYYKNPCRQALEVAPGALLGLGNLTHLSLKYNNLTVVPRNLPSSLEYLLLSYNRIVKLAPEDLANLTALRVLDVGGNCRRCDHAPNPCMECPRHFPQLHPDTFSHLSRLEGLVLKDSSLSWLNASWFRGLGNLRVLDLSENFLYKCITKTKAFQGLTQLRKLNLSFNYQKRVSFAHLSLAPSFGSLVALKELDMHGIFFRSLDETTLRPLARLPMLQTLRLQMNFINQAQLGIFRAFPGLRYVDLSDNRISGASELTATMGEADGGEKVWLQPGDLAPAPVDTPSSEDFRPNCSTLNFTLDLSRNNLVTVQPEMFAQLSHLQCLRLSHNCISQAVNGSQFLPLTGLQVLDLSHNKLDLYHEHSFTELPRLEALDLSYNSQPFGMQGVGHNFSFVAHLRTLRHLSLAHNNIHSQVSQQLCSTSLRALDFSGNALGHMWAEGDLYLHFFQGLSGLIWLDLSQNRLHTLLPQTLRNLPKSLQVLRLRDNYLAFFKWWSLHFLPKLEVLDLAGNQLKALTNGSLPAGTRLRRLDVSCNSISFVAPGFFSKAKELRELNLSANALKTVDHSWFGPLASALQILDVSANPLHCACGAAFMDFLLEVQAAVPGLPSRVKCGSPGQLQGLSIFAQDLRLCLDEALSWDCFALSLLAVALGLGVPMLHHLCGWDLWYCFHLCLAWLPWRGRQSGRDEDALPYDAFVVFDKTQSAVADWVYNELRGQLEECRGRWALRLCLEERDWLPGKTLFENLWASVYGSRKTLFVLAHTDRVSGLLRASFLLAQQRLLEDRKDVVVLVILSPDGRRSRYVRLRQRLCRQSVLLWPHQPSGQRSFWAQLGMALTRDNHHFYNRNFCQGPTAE
Bim-Mcl-1 = disrupts Bim peptide binding to human Mcl-1; Q07820; AID 1009; 190,000 compounds, 0.1% hits; Bead-based flow cytometry, Bim peptide-Mcl-1 binding; inhibition, % at 10 µM; in the data active = inhibition above about 40%
Mcl1-Bid inh = disrupts binding of human Mcl-1 to Bid peptide. TR-FRET Mcl-1/Bid-Dy647 peptide binding, 1536-well. inhibition, % at 21.7 µM. 220,000 compounds, 0.97% hits. AID 1021;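 active = compounds that cut the binding signal by more than half at the single screening dose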;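 also: His-tagged Mcl-1 with europium anti-His antibody binding Bid BH3 peptide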
Mcl1-Noxa inh = Mcl-1/Noxa interaction inhibition; TR-FRET Mcl-1/Noxa peptide binding, 2 h; inhibition, % at 21.7 µM; 220,000 compounds, 1.5% hits; AID 1022;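 active = compounds that cut the protein-peptide binding signal by more than 50% relative to plate controls in a single-dose test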;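 also: His-tagged Mcl-1 with rhodamine Noxa BH3 peptide and terbium anti-His antibody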
Large screens that a line does not name were inactive.

NCCNC[C@@H]1COC2(CCCCCCCCCCC2)O1	Mcl1-Bid inh 59 (no result: TLR4 MyD88 comp, TLR9-MyD88 inh, Bim-Mcl-1)
Cc1nnc(NC(=O)c2nc(S(=O)(=O)Cc3ccccc3)ncc2Cl)s1	none (no result: TLR4 MyD88 comp, Bim-Mcl-1, Mcl1-Bid inh, Mcl1-Noxa inh)
O=C(Nc1ccc(S(=O)(=O)Nc2nccs2)cc1)c1cccc(N2C(=O)c3ccccc3C2=O)c1	Mcl1-Noxa inh 53
C[N+](C)(C)CCOP(=O)(O)OP(=O)([O-])OC[C@H]1O[C@@H](n2ccc(N)nc2=O)[C@H](O)[C@@H]1O	none
C/C(=N\NC(=O)c1ccccc1F)c1ccc2c(c1)Nc1ccccc1S2	Mcl1-Noxa inh 62
CN(c1ccc(Br)cc1)S(=O)(=O)c1ccc2[nH]cc(C(=O)NCCN3CCOCC3)c(=O)c2c1	none (no result: TLR4 MyD88 comp, Bim-Mcl-1, Mcl1-Bid inh, Mcl1-Noxa inh)
Nc1nc2ccc([N+](=O)[O-])c(N)c2s1	Mcl1-Noxa inh 54
COc1cccc2cc(C(=O)C3=C(O)C(=O)N(CCN4CCOCC4)C3c3ccc(C(C)(C)C)cc3)oc12 (stereo not drawn)	none (no result: TLR4 MyD88 comp, Bim-Mcl-1, Mcl1-Bid inh, Mcl1-Noxa inh)
O=C1CN(C(=O)NCC(=O)N[C@@H](C(=O)O)c2ccccc2)c2ccccc2N1	none (no result: TLR4 MyD88 comp, Bim-Mcl-1, Mcl1-Bid inh, Mcl1-Noxa inh)
O=C(Nc1ccc(N2CCCC2)c(Cl)c1)c1ccc([N+](=O)[O-])o1	Mcl1-Noxa inh 59
O=C(COc1ccc(-c2nnco2)cc1)NC1CCCc2ccccc21 (stereo not drawn)	Mcl1-Bid inh 60
CCc1oc(C(=O)O)cc1CN(CC)CC	none
NCCCC[C@@H]1NC(=O)[C@H](CCC(=O)O)NC(=O)c2cc([N+](=O)[O-])cc(I)c2SC[C@@H](C(=O)NCC(N)=O)NC1=O	none
Cc1ccc(-n2nnnc2-c2cccs2)cc1[N+](=O)[O-]	none (no result: TLR4 MyD88 comp, Bim-Mcl-1, Mcl1-Bid inh, Mcl1-Noxa inh)
COc1cc(/C=N/Nc2nc3ccccc3[nH]2)cc(OC)c1O	Mcl1-Noxa inh 73
Cc1ccc(C(=O)C2C(c3cccs3)NC(=O)NC2(O)C(F)(F)F)cc1 (stereo not drawn)	Mcl1-Bid inh 63
CCC(=O)Nc1ccc(NC(=O)c2cc3ccccc3o2)c(OC)c1	none (no result: TLR4 MyD88 comp, Bim-Mcl-1, Mcl1-Bid inh, Mcl1-Noxa inh)
O=C(NCC1CCCO1)c1cc2ccccc2o1 (stereo not drawn)	none (no result: TLR4 MyD88 comp, Bim-Mcl-1, Mcl1-Bid inh, Mcl1-Noxa inh)
COc1cc(NC(=O)COc2ccccc2)c(OC)cc1NC(C)=O	Mcl1-Bid inh 95
CCC(C)NC(=O)CSc1nc2cc3c(cc2c(=O)n1Cc1ccco1)OCO3 (stereo not drawn)	Mcl1-Bid inh 54
Cc1cc(=O)[nH]c(SCC2COC3(CCCCC3)O2)n1 (stereo not drawn)	none
CCC(C)[C@H]1COCCS(=O)(=O)N1Cc1ccccc1 (stereo partly drawn)	none (no result: TLR4 MyD88 comp, Bim-Mcl-1, Mcl1-Bid inh, Mcl1-Noxa inh)
N#CC1=C(S)N(c2ccccc2)C(c2ccc(-c3cc(Cl)ccc3Cl)o2)NC1=O (stereo not drawn)	Mcl1-Noxa inh 76
CCN(CC)Cc1cc(O)c(CN(CC)CC)cc1O	Mcl1-Noxa inh 98
Cc1sc(NC(=O)c2ccccc2)c(C(=O)N2CCN(C)CC2)c1C	Mcl1-Bid inh 86
N#Cc1cccc(C(=O)Nc2ccc(S(=O)(=O)Nc3nccs3)cc2)c1	none (no result: TLR4 MyD88 comp, Bim-Mcl-1, Mcl1-Bid inh, Mcl1-Noxa inh)
O=C(O)c1cccc(N/N=C/C2=C(Cl)c3cc(Cl)ccc3SC2)c1	Mcl1-Bid inh 89, Mcl1-Noxa inh 103
O=C(NC1CCCCC1)c1sc(=S)n2c1[nH]c(=O)c1ccccc12	Mcl1-Noxa inh 76
O=C(c1cnn2c(C(F)(F)F)cc(-c3cccs3)nc12)N1CCOCC1	Mcl1-Bid inh 69
CCc1cc2c(-c3ccccc3)cc(=O)oc2cc1OC(C)C(C)=O (stereo not drawn)	none (no result: TLR4 MyD88 comp, Bim-Mcl-1, Mcl1-Bid inh, Mcl1-Noxa inh)
CCCn1nc(-c2ccccc2)c2nc3ccccc3nc21	none (no result: NOD2 RIPK2 PPI, TLR9-MyD88 inh)
O=C(NCC1CCOCC1)c1ccc(-c2ccc(F)c(F)c2)c2ccoc12	none (no result: TLR4 MyD88 comp, TLR9-MyD88 inh, Bim-Mcl-1, Mcl1-Bid inh, Mcl1-Noxa inh)
O=C(Nc1nccs1)C1CC(=O)N(Cc2ccco2)C1 (stereo not drawn)	Mcl1-Bid inh 88
O=C(C1CCN(CC2CC=CCC2)CC1)N(CCc1ccccc1)Cc1ccccc1 (stereo not drawn)	Mcl1-Bid inh 74
CN(NC(=O)COc1ccccc1)c1ccccc1	Mcl1-Bid inh 94
CC(=O)N1c2ccc(S(=O)(=O)N3CCC(C(=O)N4CCN(c5ccccc5F)CC4)CC3)cc2CC1C (stereo not drawn)	none (no result: TLR4 MyD88 comp, Bim-Mcl-1, Mcl1-Bid inh, Mcl1-Noxa inh)
COc1cc(/C=C(\C#N)c2nc3ccccc3[nH]2)ccc1OC(=O)c1ccco1	none
N#CC1=C(S)N(c2ccccc2)C(c2ccc(-c3ccc(Cl)c(Cl)c3)o2)NC1=O (stereo not drawn)	none (no result: TLR4 MyD88 comp, Bim-Mcl-1)
CC(C)(C)OC(=O)N1CCC(NC(=O)c2nc[nH]c2C(=O)NCC(=O)OCc2ccccc2)CC1	none (no result: TLR4 MyD88 comp, Bim-Mcl-1, Mcl1-Bid inh, Mcl1-Noxa inh)
CCn1nc(C(=O)Nc2ccc(S(=O)(=O)Nc3nccs3)cc2)c2ccccc2c1=O	Mcl1-Noxa inh 64

Assay outcomes (PubChem)
